According to PubChem BioAssay AID485341 (National Center for Advancing Translational Sciences (NCATS), 2010):
The campaign covered roughly 330,000 compounds. About 1,700 (0.52%) were called active. Where a call stands in place of a potency, no number is given. Calls follow the shape of the dose curve; as a rule, active = well fitted inhibition curve with a large enough effect; inconclusive = small, poorly fitted or top-dose-only effect; inactive = no such curve, though single readings can be large or run the other way. For the sample, actives were picked, then their nearest neighbours and some compounds at random.

Each compound was assayed against Beta-lactamase (Escherichia coli (strain K12)) (UniProt P00811) (assay: qHTS Inhibitors of AmpC Beta-Lactamase (assay without detergent)). Conditions: AmpC nitrocefin hydrolysis, absorbance 480 nm, 0.0001% Triton; series mostly up to 57.1 µM.
Procedure, shortened: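 AmpC (5.3 nM in the dispensed reagent) in 20 mM phosphate pH 7.0 with 0.01% (detergent screen) or 0.0001% Triton X-100 was preincubated with compounds for 15 min at room temperature. Nitrocefin was then added from an 800 uM solution, and hydrolysis was followed at 480 nm.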
Also: nearly all actives have a fitted effect of over 20% in size.
Potency is read from the fitted curve at half-maximal effect.

Beta-lactamase (Escherichia coli (strain K12)), sequence (P00811 whole entry, looked up): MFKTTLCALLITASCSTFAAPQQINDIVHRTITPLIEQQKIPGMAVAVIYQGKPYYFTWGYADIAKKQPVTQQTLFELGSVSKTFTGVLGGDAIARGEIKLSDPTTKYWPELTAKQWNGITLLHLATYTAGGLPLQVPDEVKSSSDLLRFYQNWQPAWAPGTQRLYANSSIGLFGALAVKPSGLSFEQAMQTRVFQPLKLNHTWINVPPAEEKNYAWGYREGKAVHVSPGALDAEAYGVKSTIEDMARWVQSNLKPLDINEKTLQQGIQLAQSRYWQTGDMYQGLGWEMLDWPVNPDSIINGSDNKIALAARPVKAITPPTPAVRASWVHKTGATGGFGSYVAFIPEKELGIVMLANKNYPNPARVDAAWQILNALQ

SMILES	Potency	activity change, negative = inhibition
O=C(N[C@@H](Cc1ccccc1)C(=O)OCc1ccccc1)c1nc[nH]c1C(=O)N[C@@H](Cc1ccccc1)C(=O)OCc1ccccc1	inactive	
COc1cccc2c1OCC1COc3c(c(=O)n(C)c(=O)n3C)C21 (stereo not drawn)	inactive	
COC(=O)c1ccc(/C=N/N2C(C)CCCC2C)cc1 (stereo not drawn)	inactive	
Cc1cc(Nc2cccc(F)c2)n2ncnc2n1	inactive	
O=C(Nc1ccc(S(=O)(=O)N2CCc3ccccc3C2)cc1)c1ccccc1	inactive	
COc1ccc(N2CCN(C(=O)CNC(=O)c3ccc(Br)o3)CC2)cc1	inactive	
Cc1ccc(Cc2cnc(N)s2)o1	inactive	
Cc1ccccc1C(=O)O	inactive	
N#CCC(=O)N/N=C/c1cn(Cc2ccc3ccccc3c2)c2ccccc12	inactive	
Cc1ccc(C(=O)N/C(=C\c2ccco2)C(=O)NC2CCS(=O)(=O)C2)cc1 (stereo not drawn)	inactive	
CS(=O)(=O)N1CCN(C(=O)CSc2ccccc2)CC1	inactive	
O=C(CN1C(=O)NC2(CCCCC2)C1=O)NCCC1=CCCCC1	inactive	
Cc1ccc(NC(=O)c2cccc(S(=O)(=O)N3CCCc4ccccc43)c2)nc1	inactive	
CCN1CCN(Cc2nc3c(c(=O)n(C)c(=O)n3C)n2CC(=O)c2ccccc2)CC1	1.58 µM (active)	
CCOc1ccc2[nH]c(C(=O)N/N=C/c3cccc(OC)c3OC)cc2c1	inactive	
Cn1c2c(c(=O)n(C)c1=O)C(c1cccc([N+](=O)[O-])c1)Nc1ccccc1O2 (stereo not drawn)	inactive	
COc1cccc(N(CC(=O)NCc2ccccc2)C(=O)CCC(=O)Nc2nccs2)c1	inactive	
O=C(CCc1ccccc1F)N1CCN(c2ccccc2)CC1	inactive	
CC(C)(C)OC(=O)C1=C(CO)CS[C@@H]2[C@H](NC(=O)Cc3ccccc3)C(=O)N12	inactive	
O=C(/C=C/c1ccccc1)Oc1coc(CSc2ncccn2)cc1=O	inactive	
Cc1cc(C(=O)COC(=O)C2CC2)c(C)n1-c1ccc(F)cc1		-17.5% [at 11.4 µM] (inactive)
Nc1nc2n(n1)C(c1ccco1)CC(c1ccc(Cl)c(Cl)c1)N2 (stereo not drawn)	inactive	
CCn1c2ccccc2c2cc(NC(=O)Nc3ccc([N+](=O)[O-])cc3C)ccc21	inactive	
Cc1nn(Cc2ccc(F)cc2)c(C)c1NC(=O)c1noc2c1CCc1ccccc1-2	11.2 µM (active)	
COC(=O)CSc1snnc1-c1ccc(Cl)c(Cl)c1	inactive	

SMILES	Potency	activity change, negative = inhibition
O=C(c1cccnc1)N(c1cc2sc(=O)oc2c2ccccc12)S(=O)(=O)c1ccccc1	inactive	
CC(C)CCn1c(CN(C)Cc2ccccc2)nc2c1c(=O)n(C)c(=O)n2C	inactive	
CC1(c2ccccc2Cl)NC(=O)N(CC(=O)NC(=O)NCc2ccco2)C1=O (stereo not drawn)	inactive	
Cc1ccccc1Cn1nc(C)c(NC(=O)C(F)(F)F)c1C	inactive	
CCc1ccc(CN(C)C(C)C(=O)Nc2ccc(S(=O)(=O)N3CCCC3)cc2)cc1 (stereo not drawn)	inactive	
COc1cccc(Cn2cc(/C=N/NC(=O)c3cc(O)cc(O)c3)c3ccccc32)c1	7.94 µM (active)	
Cc1cc(NC(=O)CSCc2ccccc2C)no1	inactive	
CCOc1c2ccc(C(=O)NCc3ccc4c(c3)OCO4)cc2nn1C	0.316 µM (active)	
CC1CN(c2nc(-c3ccccc3)nnc2-c2ccccc2)CC(C)O1 (stereo not drawn)	inactive	
CCCCn1c(N)c(N(CCOC)C(=O)COc2c(C)cccc2C)c(=O)[nH]c1=O	inactive	
Cc1cc(-c2nnc(CCC(=O)NC(c3ccccc3)c3ccccc3)o2)no1	inactive	
Cc1cc(NC(=O)CS(=O)(=O)c2cn(C)c3ccccc23)no1	10 µM (active)	
Cc1ccc(NS(=O)(=O)c2ccc(C(C)(C)C)cc2)cn1	inactive	
O=C(Cn1nc(Cc2cccnc2)c2ccccc2c1=O)NCC1COc2ccccc2O1 (stereo not drawn)	inactive	
COc1ccc2[nH]c(C)c(CCN(Cc3cccs3)C(=S)Nc3ccccc3OC)c2c1	0.501 µM (active)	
COc1ccc(S(=O)(=O)NC(CC(=O)NCc2ccccc2OC)c2ccco2)cc1 (stereo not drawn)	0.316 µM (active)	
Cc1cccc(C(=O)OCC(=O)Nc2sc3c(c2C#N)CCC3)c1	inactive	
Cc1nn(C)c(Cl)c1CN1CCC(Oc2ccc(C(=O)N3CCCC3)cc2)CC1	inactive	
CCOC(=O)Cn1c2c(c(-c3ccccc3OC)cc1=O)CCCC2	inactive	
COC(=O)[C@@H]1CC(O)CN1C(=O)C12CC3CC(CC(C3)C1)C2 (stereo partly drawn)	inactive	
O=C(c1ccc(Cl)nc1)N1CCN(S(=O)(=O)c2ccc3c(c2)OCCO3)CC1	inactive	
O=C(NCCc1ccco1)C(=O)NCCC1CCCCN1S(=O)(=O)c1ccccc1 (stereo not drawn)	inactive	
CC(=O)Nc1ccc(S(=O)(=O)Nc2ccc(-c3ccc4nnc(C)n4n3)cc2)cc1	inactive	
Cc1cc(NC(=O)C(C)N2C(=O)c3ccccc3S2(=O)=O)no1 (stereo not drawn)	25.1 µM (active)	
Fc1cccc(Cc2noc(CN3CCN(c4cnccn4)CC3)n2)c1	inactive	

SMILES	Potency	activity change, negative = inhibition
Cc1ccc(C(=O)Oc2coc(CSc3nnc(NC(=O)c4cccs4)s3)cc2=O)cc1C	7.08 µM (active)	
COC(=O)c1ccc(CSc2nnc(NC(C)C)s2)cc1	inactive	
CCOC(=O)c1cccc(NC(=O)CN(c2ccc(C)cc2)S(=O)(=O)c2c(C)noc2C)c1	inactive	
O=C(CSc1nc2ccccc2c(=O)[nH]1)Nc1nc(-c2ccc(Br)cc2)cs1	inactive	
Nn1c(SCC(=O)NC(=O)NC2CCCC2)nnc1-c1ccccc1F	inactive	
Cc1ccc(C)c(NC(=O)CSc2nnc(Cc3cccn3C)n2-c2ccc(F)cc2)c1	inactive	
Cc1c(Cl)cccc1NC(=O)CC1SC(=NCC2CCCO2)NC1=O (stereo not drawn)	inactive	
CCOCCn1[nH]c2ccccc2c1=O	inactive	
Cc1ccc(S(=O)(=O)N2CCCC2CO)cc1 (stereo not drawn)	inactive	
CC1=C[C@H]2Cc3cc(C)cc(C)c3S(=O)(=O)[C@@H]2C=C1	inactive	
Cn1cc(C(=O)NCc2ccccc2F)cn1	inactive	
c1nc(COc2nsnc2N2CCOCC2)cs1	inactive	
Cc1ccc(NC2=C(Cl)C(=O)OC2OC(=O)c2ccccc2C)cc1 (stereo not drawn)	3.98 µM (active)	
CCCNS(=O)(=O)c1ccc(CCC(=O)N2CCCC2)cc1	inactive	
C/C(=N\Nc1ncc(Cl)cc1Cl)c1ccc(S(=O)(=O)NCc2ccco2)cc1	31.6 µM (active)	
Cc1c(Cl)cnc(NC(=O)COC(=O)c2ccc(S(=O)(=O)NCc3ccco3)cc2)c1Cl	inactive	
O=C(COC(=O)c1ccc(Oc2ccccc2)cc1)Nc1nnc(-c2ccccc2)o1	12.6 µM (active)	
Cc1ccc(N2C(=O)C(CC(=O)Nc3cccc(F)c3)N(CCc3ccncc3)C2=O)cc1 (stereo not drawn)	inactive	
COc1cccc(CNC(=O)C2CCN(S(=O)(=O)c3cccc4cccnc34)CC2)c1	inactive	
Clc1ccccc1-c1cc(COc2ccc3ccccc3c2)no1	inactive	
O=C1CSC(=S)N1/N=C/c1ccc(O)c([N+](=O)[O-])c1	inactive	
CCOC(=O)N1CCN(C(=O)CSc2nnc(-c3c[nH]c4ccccc34)n2CCOC)CC1	inactive	
Cc1nn(Cc2ccc(F)cc2)c(C)c1NC(=O)c1cccnc1Cl	inactive	
O=C1C(Cl)=C(N2CCOCC2)C(=O)N1c1ccccc1	inactive	
Cc1cccc(C)c1NC(=O)CS(=O)CC(=O)N1CCN(c2ccccc2)CC1 (stereo not drawn)	inactive	

SMILES	Potency	activity change, negative = inhibition
Cc1ccc(N=Cc2c(O)cc(C)oc2=O)c(C)c1	inactive	
COc1ccc(C(=O)O)cc1S(=O)(=O)NCc1cccnc1	inactive	
COc1cccc(Nc2nnc(SCC(=O)N3CC(=O)Nc4ccccc43)s2)c1	inactive	
O=S(=O)(Nc1ncccn1)c1ccc(NS(=O)(=O)c2cccc(Cl)c2Cl)cc1	inactive	
CCn1nnc(NC(=O)c2c(OC)cccc2OC)n1	inactive	
Cc1cc(C)c(-c2csc(NC(=O)CCCc3nc4ccccc4c(=O)[nH]3)n2)c(C)c1	35.5 µM (active)	
Cc1ccc(NC(=O)CCCNC(=O)c2ccc(Cl)cc2)cc1S(=O)(=O)N1CCCCC1	inactive	
O=C(NCc1ccc(Cl)cc1)C1CCN(S(=O)(=O)c2cccs2)CC1	inactive	
COc1ccc(NC(=O)c2ccc(C#CC(C)(C)O)cc2)cc1	inactive	
C[C@H](NC(=O)c1ccccc1)C(=O)OCC(=O)c1c[nH]c2ccccc12	inactive	
O=C(CNC1CCCCC1)NCC1(c2ccccc2)CCCC1	inactive	
NS(=O)(=O)c1ccc(CNC(=O)c2cccc(S(=O)(=O)N3CCc4ccccc43)c2)cc1	14.1 µM (active)	
CCC(C(=O)Nc1ncccn1)(C(F)(F)F)C(F)(F)F	inactive	
Cc1csc2ncc(C(=O)N(Cc3ccccc3)c3ccccn3)c(=O)n12	5.62 µM (active)	
COCCOC(=O)c1[nH]c2c(c1C)C(=O)CC(c1ccc(OC)cc1)C2 (stereo not drawn)	inactive	
O=C(Cn1cc2c(n1)CCCCC2)NCCN1CCOCC1	inactive	
CC(=O)Nc1ccc(C(=O)OCC(=O)Nc2ccc([N+](=O)[O-])cc2C(F)(F)F)cc1	inactive	
CSc1ccc(CCNC(=O)CS(=O)(=O)Cc2nc(-c3ccccc3F)oc2C)cc1	inactive	
Cn1c(=NC(=O)c2ccc3c(c2)OCCO3)sc2cc(S(C)(=O)=O)ccc21	inactive	
COc1cc2c(-c3ccc4c(c3)OCO4)c(-c3ccsc3)oc(=O)c2cc1OC	inactive	
O=C(CSc1nnc2ccccn12)c1ccccc1	44.7 µM (active)	
CCOc1ccc(N2C(=O)CSC2=NC#N)cc1	inactive	
CN(CCC1CCOCC1)C(=O)CC1C(=O)NCCN1Cc1cccc(F)c1 (stereo not drawn)	inactive	
